Experimental data reported in PubChem BioAssay (EPA / NIEHS).
The source made the active and inactive calls. The calls were made as follows: active = hit-call score of the fitted dose curve at least 0.9, where 1 is the maximum; inactive = score below 0.9.

Key:
Conditions in all cases: mRNA level, 48 h; actives raise or lower the signal
BCL2L11 (gene 10018) = assay: LTEA_HepaRG_BCL2L11: Life Technologies and Expression Analysis (LTEA) Assay for Bcl-2 (BCL2L11) gene using HepaRG (AID 2283473)
Method in brief: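 Read-out is BCL2L11 transcript level by qRT-PCR, normalized to three housekeeping genes and fitted bidirectionally against 0.5% DMSO vehicle. HepaRG cells received chemicals for 48 h in serum-free induction medium, 100 uM down in half-log dilutions.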

[1] = read-out: Apolipoprotein A-V (APOA5) gene, APOA5 (gene 116519); assay: LTEA_HepaRG_APOA5: Life Technologies and Expression Analysis (LTEA) Assay for Apolipoprotein A-V (APOA5) gene using HepaRG (AID 2283474)
Method in brief: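 Readout is APOA5 transcript level by qRT-PCR on Fluidigm dynamic arrays, normalized to three housekeeping genes. HepaRG cultures received chemicals for 48 h at up to 100 uM (half-log steps, 0.5% DMSO), with gain or loss scored relative to DMSO.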

[2] = read-out: Apoptosis regulator Bcl-2 (Homo sapiens) (UniProt P10415); assay: LTEA_HepaRG_BCL2: Life Technologies and Expression Analysis (LTEA) Assay for Bcl-2 gene using HepaRG (AID 2283475)
Method in brief: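 Differentiated human HepaRG cells in serum-free induction medium exposed 48 h, in duplicate, to 8-point half-log series from 100 uM in 0.5% DMSO. BCL2 mRNA by qRT-PCR (TaqMan/Fluidigm), normalized to ACTB, GAPDH, POLR2A; bidirectional fit against DMSO.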

[3] = read-out: Bcl-2 (BID) gene, BID (gene 637); assay: LTEA_HepaRG_BID: Life Technologies and Expression Analysis (LTEA) Assay for Bcl-2 (BID) gene using HepaRG (AID 2283476)
Method in brief: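 Gene expression by qRT-PCR in HepaRG cells after 48 h exposure, duplicate wells, eight half-log concentrations topping at 100 uM in 0.5% DMSO. Normalized to ACTB, GAPDH, POLR2A; bidirectional fitting relative to DMSO.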

Caspase-3 (Homo sapiens) = Caspase-3 (Homo sapiens) (UniProt P42574); assay: LTEA_HepaRG_CASP3: Life Technologies and Expression Analysis (LTEA) Assay for cysteine-aspartic acid protease (CASP3) using HepaRG (AID 2283477)
Sequence of Caspase-3 (Homo sapiens) (P42574 whole entry, looked up): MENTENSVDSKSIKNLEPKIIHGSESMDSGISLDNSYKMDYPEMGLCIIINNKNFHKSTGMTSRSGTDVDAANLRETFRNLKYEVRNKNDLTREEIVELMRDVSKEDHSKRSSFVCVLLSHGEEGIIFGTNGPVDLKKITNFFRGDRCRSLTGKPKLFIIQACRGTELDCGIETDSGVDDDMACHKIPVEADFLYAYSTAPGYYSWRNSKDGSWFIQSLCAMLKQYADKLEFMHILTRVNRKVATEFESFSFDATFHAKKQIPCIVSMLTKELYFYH
Method in brief: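 Read-out is CASP3 mRNA level by TaqMan qRT-PCR in human HepaRG cells after 48 h chemical exposure. Eight half-log concentrations topping at 100 uM were tested in 0.5% DMSO; gain or loss was fitted relative to DMSO.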

[4] = read-out: Cytochrome P450 (CYP24A1), CYP24A1 (gene 1591); assay: LTEA_HepaRG_CYP24A1: Life Technologies and Expression Analysis (LTEA) Assay for Cytochrome P450 (CYP24A1) using HepaRG (AID 2283478)
Method in brief: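 HepaRG, 48 h chemical exposure, 8-pt half-log CRC from 100 uM, 0.5% DMSO vehicle, duplicates. Endpoint: CYP24A1 mRNA by Fluidigm TaqMan qRT-PCR, normalized ACTB/GAPDH/POLR2A; gain/loss fit vs DMSO.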

[5] = read-out: cysteine-aspartic acid protease (CASP8), CASP8 (gene 841); assay: LTEA_HepaRG_CASP8: Life Technologies and Expression Analysis (LTEA) Assay for cysteine-aspartic acid protease (CASP8) using HepaRG (AID 2283480)
Method in brief: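 HepaRG, 48 h exposure, duplicate wells; 8 conc, half-log from 100 uM, 0.5% DMSO. Serum-free induction medium. CASP8 mRNA by TaqMan qRT-PCR, norm. ACTB/GAPDH/POLR2A; gain/loss fitted vs DMSO.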

[6] = read-out: Cytochrome P450 (CYP2B6), CYP2B6 (gene 1555); assay: LTEA_HepaRG_CYP2B6: Life Technologies and Expression Analysis (LTEA) Assay for Cytochrome P450 (CYP2B6) using HepaRG (AID 2283481)
Method in brief: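 HepaRG cells plated 48 h, switched to serum-free induction medium, then dosed 48 h (8 points, half-log from 100 uM, 0.5% DMSO). RNA isolated; CYP2B6 expression measured by qRT-PCR; gain or loss fitted relative to DMSO.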

[7] = read-out: Cytochrome P450 2C19 (Homo sapiens) (UniProt P33261); assay: LTEA_HepaRG_CYP2C19: Life Technologies and Expression Analysis (LTEA) Assay for CYP2C19 using HepaRG (AID 2283482)
Method in brief: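 Transcript levels of CYP2C19 were quantified by qRT-PCR after HepaRG cells were treated for 48 hours with test chemicals up to 100 uM (eight half-log concentrations, 0.5% DMSO vehicle). Gain or loss of signal was fitted relative to DMSO.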

CYP2C8 (gene 1558) = assay: LTEA_HepaRG_CYP2C8: Life Technologies and Expression Analysis (LTEA) Assay for CYP2C8 using HepaRG (AID 2283483)
Method in brief: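 CYP2C8 mRNA induction or loss, by qRT-PCR normalized to ACTB/GAPDH/POLR2A, is read in HepaRG cells after 48 h treatment. Concentrations run from 100 uM down in half-log dilutions, with 0.5% DMSO as vehicle and baseline.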

CYP2C9 (gene 1559) = assay: LTEA_HepaRG_CYP2C9: Life Technologies and Expression Analysis (LTEA) Assay for CYP2C9 using HepaRG (AID 2283484)
Method in brief: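 Cells plated 48 h, switched to serum-free induction medium, then treated in duplicate for 48 h at eight concentrations (max 100 uM, 0.5% DMSO). RNA then analysed by qRT-PCR for CYP2C9; curves fitted in both directions relative to DMSO.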

CYP2E1 (gene 1571) = assay: LTEA_HepaRG_CYP2E1: Life Technologies and Expression Analysis (LTEA) Assay for CYP2E1 using HepaRG (AID 2283485)
Method in brief: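 HepaRG cells, plated 48 h, then exposed 48 h in serum-free induction medium to eight half-log concentrations from 100 uM in 0.5% DMSO, duplicate. CYP2E1 mRNA by qRT-PCR, normalized to ACTB/GAPDH/POLR2A; bidirectional fit versus DMSO.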

CYP4A11 (gene 1579) = assay: LTEA_HepaRG_CYP4A11: Life Technologies and Expression Analysis (LTEA) Assay for CYP4A11 using HepaRG (AID 2283486)
Method in brief: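 HepaRG, 48 h chem exposure, 8 conc (100 uM top, half-log), 0.5% DMSO vehicle; qRT-PCR readout, housekeeping-gene normalized; bidirectional curve fit vs DMSO baseline.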

[8] = read-out: Cytochrome P450 3A4 (Homo sapiens) (UniProt P08684); assay: LTEA_HepaRG_CYP3A4: Life Technologies and Expression Analysis (LTEA) Assay for CYP3A4 using HepaRG (AID 2283487)
Method in brief: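 Differentiated HepaRG cells in serum-free induction medium exposed in duplicate for 48 h to 8 half-log concentrations up to 100 uM in 0.5% DMSO. CYP3A4 mRNA measured by qRT-PCR normalized to ACTB, GAPDH and POLR2A; bidirectional fit versus DMSO.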

[9] = read-out: DNA damage-inducible transcript 3 (DDIT3), DDIT3 (gene 1649); assay: LTEA_HepaRG_DDIT3: Life Technologies and Expression Analysis (LTEA) Assay for DNA damage-inducible transcript 3 (DDIT3) using HepaRG (AID 2283488)
Method in brief: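 HepaRG cells, 48 h after plating, exposed 48 h in serum-free induction medium to 8 half-log concentrations up to 100 uM in 0.5% DMSO, in duplicate. DDIT3 mRNA measured by TaqMan qRT-PCR, normalized to ACTB, GAPDH and POLR2A. Fitted bidirectionally against DMSO.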

[10] = read-out: Pro-epidermal growth factor (Homo sapiens) (UniProt P01133); assay: LTEA_HepaRG_EGF: Life Technologies and Expression Analysis (LTEA) Assay for Epidermal growth factor (EGF) using HepaRG (AID 2283489)
Method in brief: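 HepaRG, 48 h dosing, 100 uM top, half-log x8, 0.5% DMSO. Readout: TaqMan qRT-PCR (Fluidigm array), housekeeping-normalized. Gain or loss of signal fit vs DMSO.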

[11] = read-out: Ezrin (EZR), EZR (gene 7430); assay: LTEA_HepaRG_EZR: Life Technologies and Expression Analysis (LTEA) Assay for Ezrin (EZR) using HepaRG (AID 2283491)
Method in brief: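 Differentiated human HepaRG cells, 48 h after plating, were exposed in serum-free induction medium for 48 hours to eight half-log concentrations up to 100 uM in 0.5% DMSO. EZR mRNA was measured by TaqMan qRT-PCR, normalized to ACTB, GAPDH and POLR2A, and fitted bidirectionally against DMSO.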

[12] = read-out: Cytochrome P450 3A7 (Homo sapiens) (UniProt P24462); assay: LTEA_HepaRG_CYP3A7: Life Technologies and Expression Analysis (LTEA) Assay for CYP3A7 using HepaRG (AID 2283492)
Method in brief: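 Human HepaRG liver cells, 48 h post-plating, switched to serum-free induction medium and exposed in duplicate for 48 h. Dosing: 100 uM top, half-log dilutions, 8 points, 0.5% DMSO vehicle. Read-out: CYP3A7 mRNA, gain or loss fitted against DMSO baseline.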

[13] = read-out: Cytochrome P450 (CYP1A2), CYP1A2 (gene 1544); assay: LTEA_HepaRG_CYP1A2: Life Technologies and Expression Analysis (LTEA) Assay for Cytochrome P450 (CYP1A2) using HepaRG (AID 2283479)
Method in brief: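 CYP1A2 transcript induction or loss, quantified by Fluidigm qRT-PCR against three housekeeping genes, was fitted bidirectionally against 0.5% DMSO controls. Human HepaRG cells received eight half-log concentrations from 100 uM over 48 h.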

[14] = read-out: Early growth response protein 1 (EGR1) transcription factor, EGR1 (gene 1958); assay: LTEA_HepaRG_EGR1: Life Technologies and Expression Analysis (LTEA) Assay for Early growth response protein 1 (EGR1) transcription factor using HepaRG (AID 2283490)
Method in brief: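 Read-out is EGR1 mRNA level by qRT-PCR, normalized to three housekeeping genes and analysed for gain or loss of signal against 0.5% DMSO. Source cells: human HepaRG, treated 48 h at up to 100 uM in half-log dilutions.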

Measured: AC50

Sequence of Cytochrome P450 3A7 (Homo sapiens) (P24462 whole entry, looked up): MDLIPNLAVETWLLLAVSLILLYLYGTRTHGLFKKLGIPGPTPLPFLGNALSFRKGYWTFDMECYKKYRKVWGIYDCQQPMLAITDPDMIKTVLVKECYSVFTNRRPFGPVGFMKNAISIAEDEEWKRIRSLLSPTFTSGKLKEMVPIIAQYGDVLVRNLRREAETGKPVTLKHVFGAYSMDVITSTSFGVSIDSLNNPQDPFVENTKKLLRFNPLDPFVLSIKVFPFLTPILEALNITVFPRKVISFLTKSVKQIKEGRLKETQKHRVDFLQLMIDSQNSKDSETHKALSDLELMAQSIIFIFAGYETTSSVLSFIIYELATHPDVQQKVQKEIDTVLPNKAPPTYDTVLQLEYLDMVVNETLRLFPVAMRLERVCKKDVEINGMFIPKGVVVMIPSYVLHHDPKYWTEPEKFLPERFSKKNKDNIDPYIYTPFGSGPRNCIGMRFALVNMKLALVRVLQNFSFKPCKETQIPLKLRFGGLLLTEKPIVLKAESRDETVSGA
Sequence of Apoptosis regulator Bcl-2 (Homo sapiens) (P10415 whole entry, looked up): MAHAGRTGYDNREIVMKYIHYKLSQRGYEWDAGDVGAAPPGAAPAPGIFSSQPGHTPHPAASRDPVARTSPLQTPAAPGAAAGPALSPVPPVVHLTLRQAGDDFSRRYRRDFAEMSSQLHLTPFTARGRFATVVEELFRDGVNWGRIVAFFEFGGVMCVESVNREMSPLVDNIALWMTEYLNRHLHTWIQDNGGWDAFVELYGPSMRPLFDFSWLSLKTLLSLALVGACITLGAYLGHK
Sequence of Cytochrome P450 2C19 (Homo sapiens) (P33261 whole entry, looked up): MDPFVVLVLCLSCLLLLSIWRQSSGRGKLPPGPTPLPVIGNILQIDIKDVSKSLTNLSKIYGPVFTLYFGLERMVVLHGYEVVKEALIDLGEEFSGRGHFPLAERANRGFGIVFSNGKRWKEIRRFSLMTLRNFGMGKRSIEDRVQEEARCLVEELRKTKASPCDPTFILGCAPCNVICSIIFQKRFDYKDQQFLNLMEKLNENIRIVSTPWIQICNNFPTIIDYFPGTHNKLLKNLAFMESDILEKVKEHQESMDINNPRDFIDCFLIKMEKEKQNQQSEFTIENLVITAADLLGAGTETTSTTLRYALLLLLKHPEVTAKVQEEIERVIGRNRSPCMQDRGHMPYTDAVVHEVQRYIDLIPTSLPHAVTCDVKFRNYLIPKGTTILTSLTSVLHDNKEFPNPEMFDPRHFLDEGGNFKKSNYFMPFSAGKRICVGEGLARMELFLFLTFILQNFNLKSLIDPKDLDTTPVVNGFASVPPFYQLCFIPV
Sequence of Cytochrome P450 3A4 (Homo sapiens) (P08684 whole entry, looked up): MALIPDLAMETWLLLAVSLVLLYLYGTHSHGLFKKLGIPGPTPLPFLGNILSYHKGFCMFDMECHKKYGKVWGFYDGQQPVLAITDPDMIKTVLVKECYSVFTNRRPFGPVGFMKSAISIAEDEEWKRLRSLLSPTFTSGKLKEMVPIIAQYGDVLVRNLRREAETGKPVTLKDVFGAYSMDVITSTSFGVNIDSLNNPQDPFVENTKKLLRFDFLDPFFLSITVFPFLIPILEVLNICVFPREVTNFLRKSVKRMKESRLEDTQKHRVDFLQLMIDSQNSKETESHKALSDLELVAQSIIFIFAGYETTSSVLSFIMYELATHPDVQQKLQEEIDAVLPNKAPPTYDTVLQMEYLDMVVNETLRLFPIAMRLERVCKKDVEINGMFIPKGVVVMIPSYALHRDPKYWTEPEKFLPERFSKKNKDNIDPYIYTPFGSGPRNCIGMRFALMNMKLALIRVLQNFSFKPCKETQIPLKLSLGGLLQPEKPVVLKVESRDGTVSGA

CCCCOC(=O)c1ccccc1
active: [6] 50 µM
not listed: [13] | [14]
inactive: all other assays above

CC(C)CC(C)O (stereo unspecified)
active: [13] 50 µM
not listed: [2]
inactive: all other assays above

O=c1[nH]cnc2c1ncn2[C@H]1CC[C@@H](CO)O1
not listed: [7] | [13]
inactive: all other assays above

NC(N)=O
not listed: [7] | [13]
inactive: all other assays above

CCCCCCCCN(C)C
not listed: [7] | [13]
inactive: all other assays above

CCOc1ccc2[nH]cc(C(=O)NCc3ccccc3)c(=O)c2n1
active: [2] 0.662 µM | CYP2E1 (gene 1571) 63 µM | CYP4A11 (gene 1579) 76.5 µM | [8] 29.2 µM
not listed: [7] | [13]
inactive: all other assays above

CC(C)C(=O)Nc1ccc([N+](=O)[O-])c(C(F)(F)F)c1
inactive: BCL2L11 (gene 10018) | [3] | Caspase-3 (Homo sapiens) | [4] | [5] | [11]
active: [1] 65.9 µM | [2] 90.3 µM | [6] 63.2 µM | [7] 77.3 µM | CYP2C8 (gene 1558) 15.8 µM | CYP2C9 (gene 1559) 66 µM | CYP2E1 (gene 1571) 43.9 µM | CYP4A11 (gene 1579) 50.4 µM | [9] 87.5 µM | [10] 50 µM | [14] 81.9 µM
